Measured values from PubChem BioAssay AID2316 (Broad Institute, 2010).
Screen size: about 29,000 compounds; fewer than 10 were called active. Not all results are given here. A number with no mark means an inactive call. The rule behind the calls is not given here.

Test: activators reversing PD-1 mediated T-cell inhibition, primary screen, luminescence, primary human CD4 T cells, PD-L1 beads (AID 2316);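 note: 0% = median vehicle wells and 100% = positive control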
Conditions: CellTiter-Glo 96 h, hits give high values

Question: With O=C1OC(c2ccc(-c3ccccc3)cc2)=N/C1=C\c1ccco1 as the compound, how does the activation read?
Answer: 1.56%

Question: With C/C=C/c1ccc(OCCCSc2nc(C)cc(=O)[nH]2)c(OC)c1 as the compound, how does the activation read?
Answer: 2.94%

Question: With C[C@H]1CN([C@@H](C)CO)C(=O)Cc2cc(NC(=O)Nc3ccc4c(c3)OCO4)ccc2O[C@H]1CN(C)Cc1ccc(C(=O)Nc2ccccc2N)cc1 as the compound, how does the activation read?
Answer: -2.39%

Question: With C[C@@H]1CCCCO[C@@H](CN(C)C(=O)C2CCCCC2)[C@@H](C)CN([C@H](C)CO)C(=O)c2cc(NC(=O)c3ccccc3)ccc2O1 as the compound, how does the activation read?
Answer: -1.83%

Question: Which activation does the source give for N#Cc1cc2c(nc1SCC(=O)Nc1ccccc1C(F)(F)F)CCCCC2 here?
Answer: 1.79%

Question: With Cc1noc(C)c1NC(=O)Nc1cccc2c1O[C@@H](CN(C)C(=O)Nc1ccc(C(F)(F)F)cc1)[C@@H](C)CN([C@@H](C)CO)C2=O as the compound, how does the activation read?
Answer: -0.0327%

Question: Which activation does the source give for C[C@H](CO)N1C[C@H](C)[C@H](CN(C)S(C)(=O)=O)Oc2ccc(NC(=O)CCCN(C)C)cc2C1=O here?
Answer: 0.789%

Question: With C[C@H](CO)N1C[C@H](C)[C@H](CN(C)CC2CCCCC2)Oc2ccc(NC(=O)CCCCCC(=O)Nc3ccccc3N)cc2CC1=O as the compound, how does the activation read?
Answer: -0.694%

Question: Which activation does the source give for Cc1cccc(NC(=O)CSc2nc3c(cc2C#N)CCCCC3)c1 here?
Answer: -3.01%

Question: For O=C(CSc1nnc(-c2ccccc2)c(-c2ccccc2)n1)Nc1ccccc1, which activation is on record?
Answer: 1.51%

Question: With C[C@H]1CN([C@@H](C)CO)C(=O)c2cc(NC(=O)Cn3cnnn3)ccc2O[C@@H]1CN(C)CC1CCCCC1 as the compound, how does the activation read?
Answer: 1.73%

Question: Which activation does the source give for CCCC1CCC(c2ccc(OC(=O)c3ccco3)cc2)CC1 (stereo not drawn) here?
Answer: -0.337%

Question: For CC(=O)c1c(C)nn(CC(O)COc2ccc3cc(Br)ccc3c2)c1C (stereo not drawn), which activation is on record?
Answer: -6.98%

Question: With O=C(Nc1ccc(C(=O)OCc2cccc(C(=O)c3ccccc3)c2)cc1)c1ccccc1 as the compound, how does the activation read?
Answer: -0.837%

Question: With O=C(CSc1n[nH]c(-c2ccncc2)n1)Nc1ccccc1F as the compound, how does the activation read?
Answer: 2.95%

Question: For Cc1ccc(NC(=O)CN2C(=O)/C(=C\c3ccccc3)SC2=S)cc1, which activation is on record?
Answer: 1.06%

Question: With COC(=O)C1=C(C)NC2=C(C(=O)CC(C)(C)C2)C1c1ccncc1 (stereo not drawn) as the compound, how does the activation read?
Answer: -0.541%

Question: With C[C@@H]1CN([C@@H](C)CO)C(=O)c2cccc(NS(=O)(=O)c3cccs3)c2O[C@@H]1CN(C)CC1CC1 as the compound, how does the activation read?
Answer: 1.15%

Question: For C[C@@H]1CN([C@H](C)CO)C(=O)c2cccc(NC(=O)Nc3ccccc3)c2O[C@H]1CN(C)S(C)(=O)=O, which activation is on record?
Answer: 0.424%

Question: For C[C@H]1CN([C@@H](C)CO)C(=O)Cc2cc(NC(=O)Nc3cccc4ccccc34)ccc2O[C@@H]1CN(C)S(=O)(=O)c1cn(C)cn1, which activation is on record?
Answer: -0.329%

Question: With CC(C)Cc1ccc(/C=C/C(=O)N2CCCC2)cc1 as the compound, how does the activation read?
Answer: -1.3%

Question: With C[C@H]1CN([C@@H](C)CO)C(=O)c2cccc(NC(=O)C3CC3)c2O[C@@H]1CN(C)S(=O)(=O)c1ccc(F)cc1 as the compound, how does the activation read?
Answer: -0.218%

Question: Which activation does the source give for COc1ccc(CN(C)C[C@H]2Oc3c(NS(=O)(=O)c4ccc(C)cc4)cccc3C(=O)N([C@@H](C)CO)C[C@@H]2C)cc1 here?
Answer: -1.26%

Question: For COc1ccc(CN(C)C[C@@H]2Oc3ccc(NS(=O)(=O)c4ccc(F)cc4)cc3C(=O)N([C@@H](C)CO)C[C@@H]2C)cc1, which activation is on record?
Answer: -1.17%

Question: Which activation does the source give for N#Cc1c(SCC(=O)Nc2ccc(F)cc2Cl)nc2c(c1C(F)(F)F)CCCCC2 here?
Answer: 0.417%

Question: For CC(=O)NCCc1nc2cc(NC(=O)c3ccccc3)ccc2n1C, which activation is on record?
Answer: 2.35%

Question: Which activation does the source give for C[C@@H]1CN([C@@H](C)CO)C(=O)c2cc(NC(=O)CCCN(C)C)ccc2O[C@@H]1CN(C)Cc1ccncc1 here?
Answer: 0.414%

Question: Which activation does the source give for CCOc1ccc(NC(=O)C(C)Sc2nnc(C)n2-c2ccccc2)cc1 (stereo not drawn) here?
Answer: -0.74%

Question: With C[C@@H]1CCCCO[C@@H](CN(C)C(=O)NC2CCCCC2)[C@@H](C)CN([C@H](C)CO)C(=O)c2cc(NC(=O)CCC(F)(F)F)ccc2O1 as the compound, how does the activation read?
Answer: -0.155%

Question: For COc1cc(OC)cc(C(=O)N2CCN=C2c2ccccc2)c1, which activation is on record?
Answer: 0.604%

Question: With C[C@@H]1CN([C@@H](C)CO)C(=O)c2cc(NC(=O)Cc3ccccc3)ccc2O[C@H]1CN(C)Cc1ccc(Cl)c(Cl)c1 as the compound, how does the activation read?
Answer: -0.482%

Question: Which activation does the source give for Cc1ccccc1N=C(N)N=C(N)N here?
Answer: -0.656%

Question: With C[C@@H]1CCCCO[C@H](CN(C)C(=O)C2CCCCC2)[C@@H](C)CN([C@H](C)CO)C(=O)c2cc(NC(=O)C3CCCCC3)ccc2O1 as the compound, how does the activation read?
Answer: -3.28%

Question: With CC(=O)c1cccc(NC(=O)CN(C)S(=O)(=O)c2ccc3ccccc3c2)c1 as the compound, how does the activation read?
Answer: 0.81%

Question: With COc1ccccc1-n1c(N)cc(=O)nc1SCC(=O)Nc1ccc(Br)cc1 as the compound, how does the activation read?
Answer: 1.16%

Question: For C[C@H](CO)N1C[C@H](C)[C@H](CN(C)S(=O)(=O)c2cccs2)Oc2ccc(NC(=O)Nc3ccccc3)cc2C1=O, which activation is on record?
Answer: -1.39%

Question: With Cc1ccc(-c2noc(CSc3nnc(-c4cccs4)n3C)n2)cc1 as the compound, how does the activation read?
Answer: 0.512%

Question: Which activation does the source give for Cc1ccc(C)c(OCC(=O)Nc2ccccc2C#N)c1 here?
Answer: -3.9%

Question: With COc1ccc(S(=O)(=O)N(C)C[C@@H]2Oc3ccc(NS(=O)(=O)c4ccc(Cl)cc4)cc3C(=O)N([C@H](C)CO)C[C@H]2C)cc1 as the compound, how does the activation read?
Answer: -2.88%

Question: With O=C(OCC1OC(Oc2ccc(O)cc2COC(=O)C2(O)C(O)CCC(O)C2O)C(O)C(O)C1O)c1ccccc1 (stereo not drawn) as the compound, how does the activation read?
Answer: -1.74%

Question: For C[C@@H]1CN([C@@H](C)CO)C(=O)c2cccc(NS(=O)(=O)c3ccc(Cl)cc3)c2O[C@@H]1CN(C)C(=O)Nc1ccccc1, which activation is on record?
Answer: -0.568%

Question: Which activation does the source give for C[C@@H]1CN([C@H](C)CO)C(=O)Cc2cc(NC(=O)Cn3cnnn3)ccc2O[C@H]1CN(C)Cc1ccc(Cl)c(Cl)c1 here?
Answer: 1.08%

Question: With C[C@@H]1CN([C@@H](C)CO)C(=O)c2cccc(NS(=O)(=O)c3ccc(F)cc3)c2O[C@@H]1CN(C)Cc1ccc(C(=O)O)cc1 as the compound, how does the activation read?
Answer: 1.83%

Question: Which activation does the source give for C[C@H]1CN([C@@H](C)CO)C(=O)c2cc(NS(=O)(=O)c3cccs3)ccc2O[C@@H]1CN(C)C(=O)Nc1cccc2ccccc12 here?
Answer: -0.392%

Question: Which activation does the source give for COc1ccc(NC(=O)Nc2ccc3c(c2)CC(=O)N([C@H](C)CO)C[C@H](C)[C@H](CN(C)Cc2ccncc2)O3)cc1 here?
Answer: 0.119%

Question: With CC(=O)Nc1ccc(Nc2c3c4c(cccc4[nH]c2=O)C(=O)c2ccccc2-3)cc1 as the compound, how does the activation read?
Answer: -3.04%

Question: With Cc1noc(C)c1S(=O)(=O)Nc1ccc2c(c1)CC(=O)N([C@@H](C)CO)C[C@H](C)[C@@H](CN(C)S(=O)(=O)c1cn(C)cn1)O2 as the compound, how does the activation read?
Answer: 1.24%

Question: With C[C@H]1CN([C@@H](C)CO)C(=O)c2cccc(NS(=O)(=O)c3ccc(F)cc3)c2O[C@@H]1CN(C)C as the compound, how does the activation read?
Answer: 0.422%

Question: Which activation does the source give for Cc1ccc(S(=O)(=O)Nc2ccc3c(c2)C(=O)N([C@H](C)CO)C[C@H](C)[C@H](CN(C)S(C)(=O)=O)O3)cc1 here?
Answer: 0.318%

Question: With COc1ccc(NC(=O)Nc2cccc3c2O[C@H](CN(C)C(=O)Nc2ccc(F)cc2)[C@@H](C)CN([C@@H](C)CO)C3=O)cc1 as the compound, how does the activation read?
Answer: 1.83%

Question: For COc1ccc(NC(=O)N(C)C[C@@H]2OCCCC[C@@H](C)Oc3ccc(NC(=O)NC4CCCCC4)cc3C(=O)N([C@H](C)CO)C[C@@H]2C)cc1, which activation is on record?
Answer: 0.764%

Question: With CCOc1ccc(NC(=O)CSc2nccc(C)n2)cc1 as the compound, how does the activation read?
Answer: 1.48%

Question: For Cc1ccc(C)c(NC(=O)CSc2nc(C)nc3sc(C)c(C)c23)c1, which activation is on record?
Answer: 0.586%

Question: With CC(C)(C)c1ccc(S(=O)(=O)NCC(=O)Nc2ccc(F)cc2)cc1 as the compound, how does the activation read?
Answer: -2.51%

Question: Which activation does the source give for COC(=O)c1c(NC(=O)COc2ccc(C(C)C)c(C)c2)sc2c1CCC2 here?
Answer: 0.596%

Question: Which activation does the source give for O=S(=O)(c1ccccc1)c1nc(-c2ccccc2F)oc1NCc1cccnc1 here?
Answer: -0.501%

Question: For COc1ccccc1N(CC(=O)Nc1ccc(C(F)(F)F)cc1)S(C)(=O)=O, which activation is on record?
Answer: 0.0709%

Question: With C[C@@H]1CN([C@H](C)CO)C(=O)c2cccc(NC(=O)c3ccncc3)c2O[C@@H]1CN(C)C as the compound, how does the activation read?
Answer: 0.1%

Question: With Cc1ccc(S(=O)(=O)Nc2ccc3c(c2)CC(=O)N([C@H](C)CO)C[C@@H](C)[C@H](CN(C)S(=O)(=O)c2c(C)noc2C)O3)cc1 as the compound, how does the activation read?
Answer: 0.836%

Question: Which activation does the source give for O=C(NCc1ccccn1)C(=O)Nc1cccc(Cl)c1Cl here?
Answer: 2.26%

Question: For COC1OC(O)C(O)C12CC[C@@]1(O2)[C@H](C)C[C@H]2OC(=O)[C@@]3(C)CCC[C@]1(C)C23 (stereo partly drawn), which activation is on record?
Answer: 0.449%

Question: Which activation does the source give for Cc1ccc(S(=O)(=O)CCC(=O)Nc2ccc(Cl)cc2)cc1 here?
Answer: 0.811%

Question: With Cc1ccc(C(=O)O)cc1S(=O)(=O)NCC1CCCO1 (stereo not drawn) as the compound, how does the activation read?
Answer: -0.751%

Question: Which activation does the source give for COc1ccc(NC(=O)Nc2ccc3c(c2)CC(=O)N([C@@H](C)CO)C[C@H](C)[C@H](CN(C)C(=O)Nc2ccc4c(c2)OCO4)O3)cc1 here?
Answer: 0.0102%

Question: For COc1ccc2nc3c(nc2c1)C(=O)c1ccccc1C3=O, which activation is on record?
Answer: 0.69%

Question: For C[C@H](CO)N1C[C@H](C)[C@@H](CN(C)Cc2ccccc2)Oc2c(NC(=O)CCCCCC(=O)Nc3ccccc3N)cccc2C1=O, which activation is on record?
Answer: -2.46%

Question: Which activation does the source give for Cc1ccc(S(=O)(=O)N(C)C[C@H]2Oc3ccc(NC(=O)Cc4cn(C)c5ccccc45)cc3CC(=O)N([C@@H](C)CO)C[C@H]2C)cc1 here?
Answer: -0.47%

Question: With C/C=C(/C)C(=O)O[C@H]1CC(C)(C)C[C@H]2C3=CCC4[C@@]5(C)CC[C@H](O[C@@H]6O[C@H](C(=O)O)[C@@H](O[C@@H]7O[C@H](CO)[C@H](O)[C@H](O)[C@H]7O[C@@H]7O[C@H](CO)[C@@H](O)[C@H](O)[C@H]7O)[C@H](O)[C@H]6O[C@@H]6O[C@@H](C)[C@H](O)[C@@H](O)[C@H]6O)C(C)(C)C5CC[C@@]4(C)[C@]3(C)[C@@H](OC(C)=O)[C@@H](O)[C@@]12COC(C)=O (stereo partly drawn) as the compound, how does the activation read?
Answer: -14.9%
